Pf growth 48h = inhibits P. falciparum growth in the first generation, 48 h. P. falciparum luciferase growth in erythrocytes, 48 h. Potency, µM (series often up to 28.7 µM), inactives show at the highest dose activity change, negative = inhibition, most hits filed as inhibitors. 5.9% of 310,000 active; note: potency is the fitted concentration of half-maximal effect; % is set by controls: 0 for no effect and ±100 for the full control effect
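A one-generation exposure of luciferase-tagged malaria parasites in RPMI 1640/Albumax erythrocyte culture, 37 C and 5% CO2. Inhibition is inferred from decreased luminescence after adding detection reagent.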
Pf growth 96h = P. falciparum growth inhibition at 96 hours; P. falciparum luciferase reporter growth, 96 h; 6.9% of 320,000 active; Potency, µM (doses to about 28.7 µM), inactives show top-dose activity change, negative = inhibition, most hits filed as inhibitors; note: potency is the fitted concentration of half-maximal effect; % is set by controls: 0 for no effect and ±100 for the full control effect
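Compounds incubated with erythrocytes infected by luciferase-expressing P. falciparum (2% hematocrit, 0.05% parasitemia final) for 96 hours, 37 C in 5% CO2. Growth inhibition scored as decreased luciferase luminescence.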
NS1 function inh = inhibitors of influenza NS1 protein function | 0.4% of 270,000 active | Potency, µM (top dose mostly 46.1 µM), for the others: at the highest dose activity, positive = more growth; calls by dose curve; note: potency is the fitted concentration of half-maximal effect; actives are rising curves; nearly all actives have a fitted effect of over 50% in size
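Recovery from NS1-induced slow growth read by OD600 in budding yeast switched to galactose assay medium (pH 6.0, -URA) at 1:100 dilution. Compound 23 nl per well; the matching strain lacking NS1 serves as control.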
Cycloheximide cs = counter-screen hit for Shiga toxin inhibitors, cycloheximide; cell reporter, cycloheximide protein synthesis inhibition counterscreen; max response, %; 12% of 300,000 active; AID 2314; in the data active = max response mostly above about 13%, no sharp cut-off; inactive = mostly below about 14%; note: read at 38.3 µM for the half of the compounds with a filed dose; 0% is about no effect
Shiga inhibitor = Shiga toxin inhibition; Vero cells, Shiga toxin protein synthesis inhibition reporter; inhibition, % at 38.7 µM; 9.2% of 290,000 active; AID 2315; in the data active = inhibition mostly above about 28%, no sharp cut-off; inactive = mostly below about 43%; note: 0% is about no effect
The depositor's hits bear a star; ? = inconclusive; / = no result given. Shown are actives, neighbours in structure and some others; about 21% of the full set was active somewhere. Unless noted, calls come from the whole dose curve; as a rule, active = well fitted inhibition curve with a large enough effect; inconclusive = small, poorly fitted or top-dose-only effect, or another doubt; inactive = no such curve, though single readings can be large or run the other way.

SMILES	Pf growth 48h	Pf growth 96h	NS1 function inh	Cycloheximide cs	Shiga inhibitor
COc1cc(CNCCO)cc(Cl)c1OCc1ccc(Cl)cc1Cl	10µM*	-2%	-3%	-1	-3
COc1ccc(CN2CCc3ccccc3C2)c(OC)c1OC	/	-26%	-4%	-5	-24
CC[C@@H](C)C(NC(=O)OC(C)(C)C)c1cn([C@@H](CCCCNC(=O)OC(C)(C)C)C(=O)N2CCN(C(=O)OC(C)(C)C)CC2)nn1 (some centres undefined)	?	4.1µM*	-2%	1	14
COCCNC(=O)c1ccc2c(c1)nc(C)n2-c1cccc(Cl)c1	4%	-2%	-5%	-3	-16
COc1ccccc1CN1CCNC(=O)C1CC(=O)NCc1c(C)n[nH]c1C (centres undefined)	5%	7%	0%	1	37
CN(C)S(=O)(=O)c1ccc(N2CCCC2)c(C(=O)Nc2nc3ccccc3s2)c1	18%	-12%	?	14	47*
CS(=O)(=O)Cc1nc2ccccc2oc1=O	?	6.6µM*	-162%	-3	30
Brc1ccc(-c2ncc3ccccn23)cc1	32%	114%	-74%	60*	88*
CN(C)CCCN(C(=O)c1ccc(C(=O)c2ccccc2)cc1)c1nc2c(F)cccc2s1	?	-8%	-25%	-2	-5
Cc1ccc(C(=O)N/C(=C\c2cccs2)C(=O)N2CCN(C)CC2)cc1C	3%	-8%	-3%	-1	-33
O=C1CC[C@@H](CN(Cc2ccccn2)Cc2nc(Cc3ccccc3)no2)N1	5%	17µM*	-4%	-2	-7
CCC(NC(=O)c1cc(COc2ccc(F)cc2Cl)on1)c1ccncc1 (centres undefined)	-1%	-6%	-28%	6.4*	-1
C/C(=C\C(=O)c1ccccc1)Nc1ccc2c(c1)OCO2	167%	?	13%	37*	50*
N#Cc1nc(COc2ccccc2F)oc1N1CCCCCC1	-1%	-5%	-15%	24*	28*
Cc1ccc(S(=O)(=O)Nc2cc(NC(=O)CN3CCOCC3)ccc2Cl)cc1	?	38%	0%	12	32
CCc1ccc(NC(=O)CSc2nnc(SCC(=O)Nc3ccc(CC)cc3)n2N)cc1	18%	/	3%	-4	-5
C/C(=N\NC(=O)CCn1nnc2ccccc21)c1cccs1	30%	39%	-4%	33*	51*
CC(NC(=O)c1ccc(Cl)cc1)c1nnc(SCC(=O)NC2=NCCS2)n1C (centres undefined)	4%	?	0%	-1	-6
Cc1ccc(C(C(=O)NC2CCCCC2)N(C(=O)Cc2c[nH]c3ccccc23)c2ccccc2C)o1 (centres undefined)	?	12%	24%	-1	-14
Cc1scc(C(=O)N/N=C/c2ccsc2)c1C	196%	117%	-8%	84*	52*
COc1ccc(OC)c(NC(=O)Cc2c(C(=O)O)n(C)c3ccccc23)c1	-11%	15%	?	-7	-5
COC(=O)C1=C(C)N(c2ccc(OC)cc2)C(C)=C(C(=O)OC)C1c1ccc(OC)cc1	?	?	-1%	3	28
CC1CCCCN1C(=O)CSc1nc2c(c(=O)n(C)c(=O)n2C)n1C (centres undefined)	-7%	20%	-5%	-6	-5
Cc1cccc(-n2c(C)nc3ccc(Cl)cc3c2=O)c1	-5%	?	1%	0	-7
Cc1cccc(Nc2ccc(NCc3ccccc3)nn2)c1	47%	?	/	31*	87*
SMILES	Pf growth 48h	Pf growth 96h	NS1 function inh	Cycloheximide cs	Shiga inhibitor
COc1ccc2cc(-c3cccnc3)ncc2c1	5%	-19%	/	/	/
COc1ccc(OC)c2nc(-c3cccnc3)ccc12	/	40%	-3%	29*	48*
N=c1n(CCN2CCCCC2)c2ccccc2n1CC(O)c1ccc(Cl)c(Cl)c1 (centres undefined)	/	0.29µM*	12%	-9	-12
O=[N+]([O-])c1ccc(/C=N/N/C(=N/c2ccccn2)c2ccccn2)cc1	81%	293%	-7%	40*	50
CCN(CC)CC(=O)c1c(N)n(Cc2ccccc2)c(=O)n(C)c1=O	-4%	19%	/	2	-7
COc1ccc(OCCSc2nnc(Cc3cccc4ccccc34)n2N)cc1	-14%	?	-51%	13	14
Cc1ccc(O)c(NC(=S)NC(=O)/C=C/c2ccco2)c1	96%	30%	13%	47*	67*
COc1ccc(OC)c(-c2csc(NC(=O)c3ccc(F)cc3)n2)c1	?	?	-27%	14	12
CC(On1c(-c2ccccc2)nc2ccc(Cl)cc21)C(=O)O (centres undefined)	14%	15%	0%	28*	56*
O=C(NC1CCCC1)C(c1cccs1)N(C(=O)c1ccco1)c1ccc2c(c1)OCCO2 (centres undefined)	?	15%	2%	15*	52*
Cc1ccc(CN2C(=O)C[C@@H](NS(=O)(=O)c3ccc4ccccc4c3)C/C=C\C2c2ccc(C)cc2)cc1 (some centres undefined)	/	/	/	8	-3
c1csc(-c2ncc3ccccn23)c1	32%	?	-1%	40*	68*
Cc1ccc(Nc2nc(N)nc(CN3CCN(C(=O)c4ccco4)CC3)n2)cc1Cl	?	7.4µM*	-14%	11	51
CN(CC(=O)Nc1cccc(F)c1)C(=O)c1cccnc1Sc1ccc(Cl)cc1	?	-2%	/	/	/
O=C(N/N=C/C(Br)=C/c1ccccc1)c1cccnc1	10µM*	10µM*	-46%	38*	66*
O=C(OCC(=O)N1CCOCC1)c1cccc(F)c1	98%	101%	3%	48*	94*
CC(=O)Nc1ccc(C(=O)Cn2nnc3ccccc3c2=O)cc1	55%	4%	-1%	13*	50*
CCSc1nnc(NC(=O)C2CCCN(S(=O)(=O)c3cnc[nH]3)C2)s1 (centres undefined)	10%	0%	14%	0	-1
CC(C)c1cc(NC(=O)CCl)on1	3.3µM*	?	/	-1	10
O=C(Nc1nnc(C23CC4CC(CC(C4)C2)C3)s1)c1ccco1	200%	-30%	0%	35*	53*
COc1ccc(C(=O)OCC(=O)Nc2sccc2C(N)=O)cc1OC	17%	21%	2%	9.3*	8
COC(=O)c1c(C)oc2ccc(N(C(=O)c3ccncc3)S(=O)(=O)c3ccc(C)cc3)cc12	7%	/	9%	-2	25
CCN(CC)c1ccc(/C=N/NC(=S)NCc2ccccc2)c(O)c1	0%	?	17%	-6	-7
CC(=O)NCCc1c(C)n(Cc2ccccc2)c2ccccc12	11%	23%	-10%	-2	-10
Cc1ccc(S(=O)(=O)CCN2C=CC(C(F)(F)F)=NCC2)cc1	0%	?	7%	1	6
CCOC(=O)C(C)n1cnc2c(nnn2Cc2ccc(Cl)cc2)c1=O (centres undefined)	/	8.3µM*	-11%	-2	-20
